Data: PubChem BioAssay AID1159580 (chemical genetic matrix, 2015)
In all, about 5,500 compounds went through this assay and about 2,000 (36%) were called active. Roughly 18% stayed inconclusive and do not appear here. Cut-off read from the data, not from the text of the source: active = normalized growth mostly below about 0.91 (no sharp cut-off); inconclusive = no clear call, values can overlap the other calls; inactive = mostly above about 0.92. This is one part of the list.

Assay: chemical genetic growth profiling, strain panel (AID 1159580);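 note: tested at 20 µM; growth read once vehicle control cultures reached saturation at 30 °C; 1 = growth at the plate median or of vehicle wells; lower values mean less growth of the strain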
Conditions: S. cerevisiae deletion strains, growth OD

Measured: normalized growth

O=C(CC(=O)c1ccccc1)c1ccccc1
active: locus YAL021C, strain ccr4, hits give low values 0.0705 | locus YAL026C, strain drs2, hits give low values 0.175 | locus YAL030W, strain snc1, hits give low values 0.318 | locus YBL061C, strain skt5, hits give low values 0.12 | locus YBR009C, strain hhf1, hits give low values 0.194 | locus YBR023C, strain chs3, hits give low values 0.211 | locus YBR171W, strain sec66, hits give low values 0.735 | locus YBR231C, strain swc5, hits give low values 0.177 | locus YBR279W, strain paf1, hits give low values 0.453 | locus YCL011C, strain gbp2, hits give low values 0.3 | locus YCL016C, strain dcc1, hits give low values 0.43 | locus YCL069W, strain vba3, hits give low values 0.362 | locus YCR088W, strain abp1, hits give low values 0.462 | locus YDL005C, strain med2, hits give low values 0.596 | locus YDL040C, strain nat1, hits give low values 0.698 | locus YDR001C, strain nth1, hits give low values 0.639 | locus YDR069C, strain doa4, hits give low values 0.0695 | locus YDR137W, strain rgp1, hits give low values 0.135 | locus YDR159W, strain sac3, hits give low values 0.541 | locus YDR195W, strain ref2 0.516 | locus YDR297W, strain sur2, hits give low values 0.192 | locus YDR334W, strain swr1, hits give low values 0.152 | locus YDR335W, strain msn5, hits give low values 0.227 | locus YDR392W, strain spt3, hits give low values 0.396 | locus YEL003W, strain gim4, hits give low values 0.379 | locus YEL037C, strain rad23, hits give low values 0.342 | locus YEL061C, strain CIN8 (second series), hits give low values 0.437 | locus YER015W, strain faa2, hits give low values 0.122 | locus YER016W, strain bim1, hits give low values 0.544 | locus YER111C, strain swi4, hits give low values 0.204 | locus YER155C, strain BEM2 (second series), hits give low values 0.381 | locus YFR010W, strain ubp6, hits give low values 0.171 | locus YGL167C, strain pmr1, hits give low values 0.166 | locus YGL173C, strain kem1, hits give low values 0.119 | locus YGL227W, strain vid30, hits give low values 0.725 | locus YGL240W, strain doc1, hits give low values 0.457 | locus YGL253W, strain hxk2, hits give low values 0.147 | locus YHR013C, strain ard1, hits give low values 0.14 | locus YHR027C, strain rpn1, hits give low values 0.0797 | locus YHR030C, strain SLT2, hits give low values 0.515 | locus YHR079C, strain IRE1, hits give low values 0.468 | locus YHR142W, strain chs7, hits give low values 0.171 | locus YJL092W, strain hpr5, hits give low values 0.432 | locus YJL095W, strain BCK1 (second series), hits give low values 0.108 | locus YJL095W, strain BCK1, hits give low values 0.524 | locus YJL115W, strain asf1, hits give low values 0.546 | locus YJL129C, strain trk1, hits give low values 0.596 | locus YJL154C, strain vps35, hits give low values 0.237 | locus YJL164C, strain tpk1, hits give low values 0.154 | locus YJL166W, strain qcr8, hits give low values 0.16 | locus YJR066W, strain TOR1, hits give low values 0.565 | locus YKL160W, strain elf1, hits give low values 0.578 | locus YKR026C, strain gcn3, hits give low values 0.685 | locus YKR091W, strain srl3, hits give low values 0.527 | locus YLL001W, strain dnm1, hits give low values 0.363 | locus YLL026W, hits give low values 0.373 | locus YLL041C, strain sdh2, hits give low values 0.328 | locus YLR027C, strain aat2, hits give low values 0.261 | locus YLR113W, strain HOG1, hits give low values 0.348 | locus YLR221C, strain rsa3, hits give low values 0.284 | locus YLR258W, strain gsy2, hits give low values 0.234 | locus YLR262C, strain YPT6 (second series), hits give low values 0.101 | locus YLR320W, strain mms22, hits give low values 0.207 | locus YLR342W, strain FKS1, hits give low values 0.344 | locus YLR357W, strain rsc2, hits give low values 0.471 | locus YLR370C, strain arc18, hits give low values 0.147 | locus YLR384C, strain iki3, hits give low values 0.437 | locus YML120C, strain ndi1, hits give low values 0.498 | locus YMR058W, strain fet3, hits give low values 0.0728 | locus YMR125W, strain sto1, hits give low values 0.82 | locus YMR129W, hits give low values 0.393 | locus YMR205C, strain PFK2, hits give low values 0.242 | locus YMR231W, strain pep5, hits give low values 0.0832 | locus YNL071W, strain lat1, hits give low values 0.351 | locus YNL183C, strain NPR1, hits give low values 0.517 | locus YNL209W, strain ssb2, hits give low values 0.0845 | locus YNL248C, strain rpa49, hits give low values 0.552 | locus YNL322C, strain KRE1 (second series), hits give low values 0.619 | locus YNR049C, strain mso1, hits give low values 0.434 | locus YOR001W, strain rrp6, hits give low values 0.45 | locus YOR070C, strain gyp1, hits give low values 0.575 | locus YOR080W, strain dia2, hits give low values 0.127 | locus YOR083W, strain WHI5, hits give low values 0.186 | locus YOR106W, strain vam3, hits give low values 0.0633 | locus YOR231W, strain MKK1, hits give low values 0.497 | locus YOR265W, strain rbl2, hits give low values 0.179 | locus YOR270C, strain vph1, hits give low values 0.105 | locus YOR290C, strain snf2, hits give low values 0.391 | locus YPL051W, strain arl3, hits give low values 0.102 | locus YPL078C, strain atp4, hits give low values 0.414 | locus YPL106C, strain sse1, hits give low values 0.416 | locus YPL240C, strain hsp82, hits give low values 0.4 | locus YPL256C, strain CLN2, hits give low values 0.57
